High-throughput results from PubChem.
Compounds with a hit are over-represented: about 2.8% of the library has one in this group of screens.
proKLK7 act: proKLK7 (human) activation, primary screen; P49862; purified proKLK7, EDANS-DABCYL substrate fluorescence; 100% is mature enzyme control, 0% vehicle; activation, % at 7 µM; actives 0.9% (n = 370,000); AID 652039;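 active = activation above the mean of all tested compounds plus 3 SD, computed per campaign excluding outliers beyond control limits, cut at about 13% in these data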
Target sequence (P49862 whole entry, looked up): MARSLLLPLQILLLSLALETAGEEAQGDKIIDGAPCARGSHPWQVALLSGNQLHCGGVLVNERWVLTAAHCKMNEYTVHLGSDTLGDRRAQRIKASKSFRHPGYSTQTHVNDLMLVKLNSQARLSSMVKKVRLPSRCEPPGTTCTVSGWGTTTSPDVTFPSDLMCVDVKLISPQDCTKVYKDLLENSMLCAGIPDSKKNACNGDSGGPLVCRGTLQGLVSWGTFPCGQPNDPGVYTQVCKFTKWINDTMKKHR
MsrA inh: inhibitors of bovine MsrA; purified bovine MsrA, absorbance read-out; inhibition, % at 15.5 µM; actives 0.75% (n = 360,000); AID 651718; in the data active = inhibition above about 4.5%
SMARCA2 act: activators of SMARCA2 function; MG213 cells, MMTV-luciferase reporter, dexamethasone, overnight; activation, % at 9.1 µM; actives 1% (n = 370,000); AID 652017; in the data active = activation above about 7.8%
MsrA act: activates bovine MsrA enzyme | purified bovine MsrA, absorbance read-out | activation, % at 10.6 µM | actives 0.3% (n = 360,000); in the data active = activation above about 7.5%
SMARCA2 act conf: SMARCA2 activation, confirmation screen; shares compounds with SMARCA2 act; MG213 cells, MMTV-luciferase with dexamethasone, luminescence, overnight; MG213 cells expressing E1A, Rb sequestered; DMSO wells 0%, reference activator 100%; activation, % at 9.1 µM; actives 30% (n = 3,500); AID 652260;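 active = activation above its plate's cutoff, the mean activation of tested wells plus 3 SD, cut at about 7.9% in these data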
GAL4-VP16 Luc: activates GAL4-VP16 luciferase, flagging SMARCA2 activator hits; shares compounds with SMARCA2 act; HEK293 GAL4-VP16 pG5luc reporter, luciferase luminescence; scaled: DMSO wells 0%, SAHA wells 100%; activation, % at 9.1 µM; actives 41% (n = 3,500);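 active = activation above the solvent-only control well mean plus 3 SD, averaged across control plates, cut at about 5.2% in these data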
Of the large screens only hits and unclear results are named; the others gave an inactive call (follow-up assays come after a bar, where shown).

Cc1ccc(NC(=O)CSc2nccn2Cc2ccco2)c(C)c1	SMARCA2 act 11 | SMARCA2 act conf 9.9 | GAL4-VP16 Luc 6.5
CCOC(=O)C1CCCN(C(=O)c2ccc(OC)cc2OC)CC1 (stereo not given)	SMARCA2 act 10 | SMARCA2 act conf inactive | GAL4-VP16 Luc inactive
Cc1ccsc1C(=O)N1CCC1(C)C(=O)NCc1cccnc1 (stereo not given)	none
O=C(Cn1cc(C(F)(F)F)ccc1=O)NCC1CCCO1 (stereo not given)	none
CCc1ccc(C(=O)OCC(=O)N(CCOC)c2c(N)n(Cc3ccccc3)c(=O)[nH]c2=O)cc1	none
O=C(O)CN1C(=O)c2cccc3c(Br)ccc1c23	none
Cc1ccc2c(c1)CO[C@@]21O[C@H](CCO)C[C@H](O)[C@H]1O	none
CCOc1ccc2nc(NC(=O)CSc3cn[nH]n3)sc2c1	SMARCA2 act 12 | SMARCA2 act conf 8.2 | GAL4-VP16 Luc 13
S=C(NC1CCCC1)N1CCOCC1	SMARCA2 act 8.2 | SMARCA2 act conf inactive | GAL4-VP16 Luc inactive
CN(C)c1nc(=S)nc(NCc2ccccc2)[nH]1	none
Cc1cc(=O)oc2cc(OCC(=O)N3CCOCC3)ccc12	none
Cc1ccc(C(=O)NC2=NCCS2)cc1	SMARCA2 act 8.8 (no result: MsrA act) | SMARCA2 act conf inactive | GAL4-VP16 Luc 13
CCCCCCNC(=O)C1CSCCS(=O)(=O)N1Cc1ccc(OC)cc1 (stereo not given)	none (no result: MsrA inh, MsrA act)
CC(=O)NC(C)(CC(=O)c1ccccc1)c1ccccc1 (stereo not given)	none
CCOC(=O)c1oc2c(CN3CCN(C)CC3)c(O)ccc2c(=O)c1-c1ccccc1OC	none
O=c1[nH]sc2ccccc12	SMARCA2 act 8.9, MsrA act 13 | SMARCA2 act conf inactive | GAL4-VP16 Luc inactive
Cc1nn(Cc2c(F)c(F)c(F)c(F)c2F)c(C)c1NC(=O)c1cccc(COc2ccccc2Cl)c1	SMARCA2 act 13 | SMARCA2 act conf inactive | GAL4-VP16 Luc 13
C=CCCC1CN(Cc2ccc(OC)cc2)S(=O)(=O)c2c(Oc3ccc(C(C)C)cc3)cccc2O1 (stereo not given)	none (no result: MsrA act)
CC1CCN(C(=S)NCCc2ccccc2)CC1	SMARCA2 act 8.7 | SMARCA2 act conf 11 | GAL4-VP16 Luc 6.7
CC12CCC(=O)C=C1CCC1C2C(O)CC2(C)C1CCC2(O)C(=O)COC(=O)CCC1CCCC1 (stereo not given)	none (no result: proKLK7 act, MsrA inh, SMARCA2 act)
O=C(Nc1ccc2oc(-c3ccccc3Cl)nc2c1)c1cncc(Br)c1	SMARCA2 act 8.1 | SMARCA2 act conf inactive | GAL4-VP16 Luc inactive
CC1CCCN(C(=O)c2ccc3c(c2)OCCO3)C1 (stereo not given)	SMARCA2 act 9.9 | SMARCA2 act conf inactive | GAL4-VP16 Luc 5.5
CCOC(=O)[C@@]12CCCC3=C1N(CCC3)C(=O)[C@H]2CC(=O)N1CCCCC1	none (no result: MsrA inh, MsrA act)
CC(=O)N1CC(C)Oc2ccc(S(=O)(=O)NC(CC(=O)O)c3ccc(C)cc3C)cc21 (stereo not given)	none
Cc1cccc(Cn2cc(COC(=O)N3CCCC3)nn2)c1	none (no result: MsrA inh, MsrA act)
O=C1SC(Cc2ccccc2)C(=O)N1c1ccccc1 (stereo not given)	SMARCA2 act 8.3 | SMARCA2 act conf inactive | GAL4-VP16 Luc inactive
Cc1cccc(C(=O)OCC(=O)NCC2CCCO2)c1O (stereo not given)	SMARCA2 act 9.2 | SMARCA2 act conf inactive | GAL4-VP16 Luc inactive
COc1ccccc1N(Cc1cc(=O)[nH]c2ccccc12)C(=O)c1ccccc1	SMARCA2 act 9.8 | SMARCA2 act conf inactive | GAL4-VP16 Luc inactive
Cc1cccnc1NC(=O)c1sc2ccccc2c1Cl	SMARCA2 act 8.5 | SMARCA2 act conf 17.6 | GAL4-VP16 Luc 7.8
O=C(c1cccs1)N(C(=O)c1cccs1)c1ccc(Br)cn1	none
COc1cccc(-c2nnc(-c3ccc(C(F)(F)F)cc3)o2)c1OC	none
COc1cccc(/C=C2/NC(=O)N(CC(=O)Nc3ccc(C)cc3)C2=O)c1OCc1cccc(C(=O)O)c1	none
C/C(=N\NC(=O)c1cnccn1)c1ccc([N+](=O)[O-])cc1	SMARCA2 act 9.6 | SMARCA2 act conf inactive | GAL4-VP16 Luc inactive
COc1cc(/C=N/N=C(N)N)ccc1OCc1ccc(Cl)cc1	none
CN(C)CC(=O)N[C@H]1C[C@@H]2O[C@H](CO)CC[C@@H]2O[C@@H]1CCc1ccc(-c2ccc(F)cc2)cc1	none (no result: MsrA inh, MsrA act)
COc1cc(OC)nc(C(NC(=O)C2CCN(Cc3c[nH]c4ccccc34)CC2)c2ccc(Cl)cc2)n1 (stereo not given)	SMARCA2 act 12 | SMARCA2 act conf inactive | GAL4-VP16 Luc inactive
O=C(NCc1ccc(Cl)c(Cl)c1)c1cc(C2CCCCN2C(=O)CCc2ccccc2)on1 (stereo not given)	none
C=CCN1C(C(=O)OC)CN(Cc2cn(Cc3ccc(Cl)cc3)nn2)CCS1(=O)=O (stereo not given)	SMARCA2 act 8.5 (no result: MsrA inh, MsrA act) | SMARCA2 act conf inactive | GAL4-VP16 Luc inactive
O=C(/C=C/c1ccco1)N1CCc2ccccc21	SMARCA2 act 9.6 | SMARCA2 act conf 17 | GAL4-VP16 Luc 10.0
COc1ccc(C2=NN(C(=O)CN3CCOCC3)C(c3nc4ccccc4[nH]3)C2)cc1 (stereo not given)	SMARCA2 act 11 | SMARCA2 act conf inactive | GAL4-VP16 Luc 7.6
c1ccc(C2=Nc3ccccc3NC(c3ccccc3)C2)cc1 (stereo not given)	SMARCA2 act 9.7 | SMARCA2 act conf inactive | GAL4-VP16 Luc 7.0
Cc1c(NC(=S)N/N=C/c2ccc(Br)cc2)c(=O)n(-c2ccccc2)n1C	none
O=C(NCC(=O)N1CCN(c2ncccn2)CC1)c1cccs1	none (no result: proKLK7 act, MsrA inh, SMARCA2 act)
O=C(NCc1cccs1)c1cccnc1Cl	SMARCA2 act 11 | SMARCA2 act conf inactive | GAL4-VP16 Luc inactive
O=C(NC1CCCCC1)C1c2ccccc2OCC(=O)N1CCc1ccccc1 (stereo not given)	none
Brc1cc2c(cc1C1OCCCO1)OCO2	none
Cc1cccc2nc(CSc3nnc4ccccn34)cn12	SMARCA2 act 8.4 | SMARCA2 act conf 9.9 | GAL4-VP16 Luc 11.8
CN(/N=C/c1cccnc1)c1cnc2ccccc2n1	SMARCA2 act 9.0 | SMARCA2 act conf 19.4 | GAL4-VP16 Luc 11.4
COc1cccc(-c2cnc(C(O)c3ccc(F)c(C)c3)[nH]2)c1 (stereo not given)	none
O=C(N/N=C/c1ccncc1)c1ccccn1	none
Cc1ccc(-c2cc3nc4c(c(=O)n3[nH]2)CCCC4)cc1	none
O=[N+]([O-])c1ccc2nc(-c3ccc(Cl)cc3)n(OCc3ccccc3)c2c1	SMARCA2 act 10.8 | SMARCA2 act conf inactive | GAL4-VP16 Luc 11.4
COc1cc2c(cc1OC)-c1cc(NC3CCCCCC3)nc(=O)n1CC2	none
O=C(NCCc1ccc(F)cc1)C1CCN(C(=O)Nc2ccccc2)CC1	SMARCA2 act 8.0 | SMARCA2 act conf inactive | GAL4-VP16 Luc inactive
